More than one record can exist for a structure, and the calls need not agree. Active and inactive are the calls of the source. How the source made its calls: active means hit-call score of the fitted dose curve at least 0.9, where 1 is the maximum; inactive means score below 0.9.
What was measured:
[1] = read-out: Cyclin D1 (CCND1), CCND1 (gene 595); assay: LTEA_HepaRG_CCND1: Life Technologies and Expression Analysis (LTEA) Assay for Cyclin D1 (CCND1) using HepaRG (AID 2283451); settings: mRNA level, 48 h; actives raise or lower the signal;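 on AC50: differentiated human HepaRG liver cells in serum-free induction medium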
Summary of the method: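 Expression of CCND1 was quantified by qRT-PCR on Fluidigm arrays using ACTB, GAPDH and POLR2A as reference genes. HepaRG cultures, plated 48 h beforehand, were dosed for 48 h at up to 100 uM (half-log, 8 points) in 0.5% DMSO.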

[2] = read-out: catalase (CAT), CAT (gene 847); assay: LTEA_HepaRG_CAT: Life Technologies and Expression Analysis (LTEA) Assay for catalase (CAT) using HepaRG (AID 2283452); settings: mRNA level, 48 h; actives raise or lower the signal
Summary of the method: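 HepaRG cells in serum-free induction medium, 0.5% DMSO vehicle, exposed 48 h in duplicate over 8 half-log concentrations from 100 uM. CAT mRNA measured by qRT-PCR, normalized to ACTB, GAPDH, POLR2A; bidirectional fit versus DMSO.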

[3] = read-out: flavin-containing dimethylaniline monooxygenases 3 (FMO3), FMO3 (gene 2328); assay: LTEA_HepaRG_FMO3: Life Technologies and Expression Analysis (LTEA) Assay for flavin-containing dimethylaniline monooxygenases 3 (FMO3) using HepaRG (AID 2283453); settings: mRNA level, 48 h; actives raise or lower the signal;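 on AC50: differentiated human HepaRG liver cells in serum-free induction medium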
Summary of the method: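 FMO3 transcript quantified by TaqMan qRT-PCR against three housekeeping genes after 48 h chemical exposure of HepaRG cells. Eight-point half-log series, top 100 uM, 0.5% DMSO vehicle; phenobarbital 1mM induction control; up- or down-regulation fitted.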

[4] = read-out: Cytochrome P450 (CYP1A1), CYP1A1 (gene 1543); assay: LTEA_HepaRG_CYP1A1: Life Technologies and Expression Analysis (LTEA) Assay for Cytochrome P450 (CYP1A1) using HepaRG (AID 2283454); settings: mRNA level, 48 h; actives raise or lower the signal
Summary of the method: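 CYP1A1 transcript levels measured by Fluidigm qRT-PCR against three housekeeping genes, 48 h after chemical dosing of human HepaRG cells (highest concentration 100 uM, half-log steps, 0.5% DMSO vehicle). Gain or loss of signal fitted relative to DMSO.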

[5] = read-out: CFLAR gene, CFLAR (gene 8837); assay: LTEA_HepaRG_CFLAR: Life Technologies and Expression Analysis (LTEA) Assay for CFLAR gene using HepaRG (AID 2283455); settings: mRNA level, 48 h; actives raise or lower the signal
Summary of the method: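 qRT-PCR read-out (Fluidigm/TaqMan) of CFLAR mRNA, normalized to three housekeeping genes, in differentiated human HepaRG cells after 48 h chemical exposure; 8-point half-log series from 100 uM in 0.5% DMSO; bidirectional curve fitting versus DMSO.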

[6] = read-out: growth arrest and DNA damage 45 (GADD45A), GADD45A (gene 1647); assay: LTEA_HepaRG_GADD45A: Life Technologies and Expression Analysis (LTEA) Assay for growth arrest and DNA damage 45 (GADD45A) using HepaRG (AID 2283458); settings: mRNA level, 48 h; actives raise or lower the signal
Summary of the method: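 GADD45A expression was measured by TaqMan qRT-PCR against three housekeeping genes (ACTB, GAPDH, POLR2A) after 48 h treatment of HepaRG cells. Eight-point half-log series up to 100 uM in 0.5% DMSO, run in duplicate.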

[7] = read-out: Forkhead box O3 (FOXO3), FOXO3 (gene 2309); assay: LTEA_HepaRG_FOXO3: Life Technologies and Expression Analysis (LTEA) Assay for Forkhead box O3 (FOXO3) using HepaRG (AID 2283459); settings: mRNA level, 48 h; actives raise or lower the signal
Summary of the method: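 qRT-PCR readout of FOXO3 transcript, normalized to three housekeeping genes (ACTB, GAPDH, POLR2A); gain or loss fitted against 0.5% DMSO vehicle. HepaRG cells, 48 h chemical exposure, 8-point half-log series, top 100 uM.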

[8] = read-out: ABC Transporter (ABCB1), ABCB1 (gene 5243); assay: LTEA_HepaRG_ABCB1: Life Technologies and Expression Analysis (LTEA) Assay for ABC Transporter (ABCB1) using HepaRG (AID 2283460); settings: mRNA level, 48 h; actives raise or lower the signal
Summary of the method: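 HepaRG, 48 h exposure, 8-pt half-log series from 100 uM, 0.5% DMSO vehicle, duplicates. Readout: ABCB1 transcript by Fluidigm TaqMan qRT-PCR, housekeeping-normalized; bidirectional curve fit vs DMSO baseline.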

[9] = read-out: growth arrest and DNA damage 45 (GADD45B), GADD45B (gene 4616); assay: LTEA_HepaRG_GADD45B: Life Technologies and Expression Analysis (LTEA) Assay for growth arrest and DNA damage 45 (GADD45B) using HepaRG (AID 2283461); settings: mRNA level, 48 h; actives raise or lower the signal
Summary of the method: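 Transcript level quantified by Fluidigm TaqMan qRT-PCR with three housekeeping genes for normalization, analyzed for up- or down-regulation against 0.5% DMSO. HepaRG cultures dosed 48 h at eight half-log concentrations up to 100 uM, duplicates.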

[10] = read-out: ABC Transporter (ABCC3), ABCC3 (gene 8714); assay: LTEA_HepaRG_ABCC3: Life Technologies and Expression Analysis (LTEA) Assay for ABC Transporter (ABCC3) using HepaRG (AID 2283462); settings: mRNA level, 48 h; actives raise or lower the signal
Summary of the method: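 Transcript level by TaqMan qRT-PCR, normalised to three housekeeping genes, fitted in both directions relative to vehicle. Chemicals tested in duplicate at eight half-log concentrations up to 100 uM for 48 h on HepaRG cells (0.5% DMSO).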

[11] = read-out: ABC Transporter (ABCB11), ABCB11 (gene 8647); assay: LTEA_HepaRG_ABCB11: Life Technologies and Expression Analysis (LTEA) Assay for ABC Transporter (ABCB11) using HepaRG (AID 2283463); settings: mRNA level, 48 h; actives raise or lower the signal
Summary of the method: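 HepaRG, 48 h exposure, 8-pt half-log CRC top 100 uM, 0.5% DMSO vehicle, duplicates. Readout: TaqMan qRT-PCR of ABCB11 mRNA, housekeeping-normalized (ACTB/GAPDH/POLR2A). Bidirectional fit vs DMSO baseline.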

[12] = read-out: ABC Transporter (ABCC2), ABCC2 (gene 1244); assay: LTEA_HepaRG_ABCC2: Life Technologies and Expression Analysis (LTEA) Assay for ABC Transporter (ABCC2) using HepaRG (AID 2283464); settings: mRNA level, 48 h; actives raise or lower the signal
Summary of the method: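 Endpoint is ABCC2 transcript level from qRT-PCR, normalized to three housekeeping genes and fitted bidirectionally relative to DMSO. Human HepaRG cells received test chemical for 48 h at up to 100 uM (8 points, half-log steps, 0.5% DMSO), duplicate wells.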

[13] = read-out: Broad substrate specificity ATP-binding cassette transporter ABCG2 (Homo sapiens) (UniProt Q9UNQ0); assay: LTEA_HepaRG_ABCG2: Life Technologies and Expression Analysis (LTEA) Assay for ABC Transporter (ABCG2) using HepaRG (AID 2283465); settings: mRNA level, 48 h; actives raise or lower the signal
Summary of the method: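 HepaRG, 48 h exposure, 8-pt half-log series from 100 uM, 0.5% DMSO vehicle, duplicates. Readout: ABCG2 transcript by qRT-PCR (Fluidigm array), housekeeping-normalized; bidirectional curve fit relative to DMSO baseline.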

[14] = read-out: Peroxisomal acyl-coenzyme A oxidase 1 (ACOX1) gene, ACOX1 (gene 51); assay: LTEA_HepaRG_ACOX1: Life Technologies and Expression Analysis (LTEA) Assay for Peroxisomal acyl-coenzyme A oxidase 1 (ACOX1) gene using HepaRG (AID 2283467); settings: mRNA level, 48 h; actives raise or lower the signal
Summary of the method: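 HepaRG, 48 h chemical exposure, 8-pt half-log series from 100 uM top, 0.5% DMSO vehicle, duplicates. Readout: ACOX1 mRNA by Fluidigm qRT-PCR, housekeeping-normalized; bidirectional fit vs DMSO baseline.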

[15] = read-out: Alkaline Phosphatase, Placental (ALPP) gene, ALPP (gene 250); assay: LTEA_HepaRG_ALPP: Life Technologies and Expression Analysis (LTEA) Assay for Alkaline Phosphatase, Placental (ALPP) gene using HepaRG (AID 2283468); settings: mRNA level, 48 h; actives raise or lower the signal;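 on AC50: differentiated human HepaRG liver cells in serum-free induction medium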
Summary of the method: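 ALPP transcript level, measured by qRT-PCR and normalized to three housekeeping genes (ACTB, GAPDH, POLR2A), after 48 h dosing of differentiated HepaRG in serum-free induction medium. Top concentration 100 uM with half-log dilutions (8 points, 0.5% DMSO, duplicates); bidirectional fitting relative to DMSO.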

[16] = read-out: Bcl-2 (BAD) gene, BAD (gene 572); assay: LTEA_HepaRG_BAD: Life Technologies and Expression Analysis (LTEA) Assay for Bcl-2 (BAD) gene using HepaRG (AID 2283469); settings: mRNA level, 48 h; actives raise or lower the signal
Summary of the method: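 HepaRG, 48 h exposure, 8-pt half-log curve from 100 uM in 0.5% DMSO, duplicates. Readout: TaqMan qRT-PCR for BAD mRNA, housekeeping-normalised (ACTB/GAPDH/POLR2A); gain or loss fitted against DMSO baseline.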

[17] = read-out: Bcl-2 (BAX) gene, BAX (gene 581); assay: LTEA_HepaRG_BAX: Life Technologies and Expression Analysis (LTEA) Assay for Bcl-2 (BAX) gene using HepaRG (AID 2283470); settings: mRNA level, 48 h; actives raise or lower the signal
Summary of the method: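 Gene expression measured by Fluidigm qRT-PCR with three housekeeping genes for normalisation. HepaRG cells, plated 48 h beforehand, treated 48 h at up to 100 uM (8-point, half-log) in 0.5% DMSO. Bidirectional fitting versus DMSO.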

[18] = read-out: Forkhead box O1 (FOXO1), FOXO1 (gene 2308); assay: LTEA_HepaRG_FOXO1: Life Technologies and Expression Analysis (LTEA) Assay for Forkhead box O1 (FOXO1) using HepaRG (AID 2283456); settings: mRNA level, 48 h; actives raise or lower the signal
Summary of the method: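 HepaRG, 48 h exposure, 8-pt half-log series from 100 uM in 0.5% DMSO, duplicates; Fluidigm qRT-PCR mRNA, housekeeping-normalised; bidirectional fit vs DMSO baseline.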

[19] = CEETOX_H295R_TESTO: CeeTox H295R High-throughput Steroidogenesis Assay for Testosterone (TESTO) (AID 2283457); settings: actives raise or lower the signal
Summary of the method: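 Testosterone secreted into the medium over 48 h by H295R cells (maximum passage 10) was quantified by LC-MS/MS after MTBE extraction. Fitted in both directions against DMSO, with concentrations diluted until MTT viability was ≥70%.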

[20] = read-out: ATP-citrate lyase (ACLY), ACLY (gene 47); assay: LTEA_HepaRG_ACLY: Life Technologies and Expression Analysis (LTEA) Assay for ATP-citrate lyase (ACLY) using HepaRG (AID 2283466); settings: mRNA level, 48 h; actives raise or lower the signal
Summary of the method: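 qRT-PCR readout of ACLY transcript after 48 h chemical treatment of HepaRG cells; expression normalized to three housekeeping genes. Eight-point half-log series, highest 100 uM, 0.5% DMSO vehicle. Gain or loss fitted against DMSO baseline.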

Measured: AC50

Sequence of Broad substrate specificity ATP-binding cassette transporter ABCG2 (Homo sapiens) (Q9UNQ0 whole entry, looked up): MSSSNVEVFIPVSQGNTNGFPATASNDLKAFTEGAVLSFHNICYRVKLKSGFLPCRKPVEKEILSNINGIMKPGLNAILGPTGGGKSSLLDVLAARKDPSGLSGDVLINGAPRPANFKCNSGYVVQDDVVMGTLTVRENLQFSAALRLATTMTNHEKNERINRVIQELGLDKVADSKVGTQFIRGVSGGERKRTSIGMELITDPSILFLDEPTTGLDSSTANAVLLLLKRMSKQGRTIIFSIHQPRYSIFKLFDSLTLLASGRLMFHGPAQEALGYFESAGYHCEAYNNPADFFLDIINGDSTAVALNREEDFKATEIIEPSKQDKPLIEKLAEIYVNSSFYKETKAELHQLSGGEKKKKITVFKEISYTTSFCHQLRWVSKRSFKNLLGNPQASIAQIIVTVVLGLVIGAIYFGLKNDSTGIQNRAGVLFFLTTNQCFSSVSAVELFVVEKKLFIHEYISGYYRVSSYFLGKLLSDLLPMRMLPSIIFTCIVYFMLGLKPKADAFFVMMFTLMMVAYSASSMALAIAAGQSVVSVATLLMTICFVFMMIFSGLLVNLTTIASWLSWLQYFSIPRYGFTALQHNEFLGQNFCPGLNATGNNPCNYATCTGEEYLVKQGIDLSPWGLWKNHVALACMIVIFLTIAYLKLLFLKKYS

N#Cc1cc(Br)c(O)c(Br)c1
inactive: [16] | [17]
active: [1] 10.4 µM | [2] 9.54 µM | [3] 12.7 µM | [4] 73.6 µM | [5] 10 µM | [6] 72.5 µM | [7] 13.7 µM | [8] 12.1 µM | [9] 27.1 µM | [10] 9.48 µM | [11] 19.9 µM | [12] 14 µM | [13] 10.2 µM | [14] 11.1 µM | [15] 8.91 µM

CC(C)Oc1cc(-n2nc(C(C)(C)C)oc2=O)c(Cl)cc1Cl
active: [2] 50 µM | [3] 61.5 µM | [4] 13.2 µM | [8] 1.25 µM | [11] 58.8 µM | [12] 2.52 µM | [13] 26 µM | [20] 77.4 µM | [14] 19.8 µM | [15] 69.8 µM
inactive: [1] | [5] | [18] | [19] | [6] | [7] | [10] | [16] | [17]

Cc1c(F)c(F)c(COC(=O)C2C(/C=C(\Cl)C(F)(F)F)C2(C)C)c(F)c1F (stereo not drawn)
active: [4] 50 µM | [11] 50 µM
not listed: [9] | [19] | [20]
inactive: all other assays above

O=C(O)c1nc(Cl)ccc1Cl
inactive: [1] | [2] | [3] | [4] | [5] | [6] | [7] | [8] | [10] | [11] | [12] | [13] | [14] | [15] | [16] | [17]
active: [4] 50 µM | [15] 27.3 µM

CCCCNC(=O)n1c(NC(=O)OC)nc2ccccc21
active: [4] 26.1 µM
not listed: [9] | [18] | [20]
inactive: all other assays above
